The values below come from PubChem BioAssay.

Records with an inconclusive call do not appear. Calls of active or inactive are those of the source. Unless noted, the limit is not given here; nearly all actives have AC50 up to about 30 µM.

The nature of assay [1]: growth inhibition of DIPG glioma cells, dose response, cell-based, JHH-DIPG-1, MIPE4.0, CellTiter-Glo, qHTS (AID 1347062; cut-off not given, nearly all actives have AC50 up to about 27 µM;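 as to AC50: cells exposed to compound for two days before readout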). As to conditions: JHH-DIPG-1 viability, CellTiter-Glo ATP luminescence. Background: In ATP-based viability assays light output follows the ATP content of the culture.
Assay [2] in a line: growth inhibition of DIPG glioma cells, dose response, cell-based, SU-DIPG-IV, MIPE4.0, CellTiter-Glo, qHTS (AID 1347063).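 Also: compound exposure lasted 48 hours before the viability readout.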 The note with it: SU-DIPG-IV viability, CellTiter-Glo ATP luminescence.
Assay [3] can be described thus: growth inhibition of DIPG glioma cells, dose response, cell-based, SU-DIPG-XIII, MIPE5.0, CellTiter-Glo, qHTS (AID 1347064; cut-off not given, nearly all actives have AC50 up to about 23 µM;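 as to AC50: cells exposed to compound for 48 hours before the viability read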). As to conditions: SU-DIPG-XIII viability, CellTiter-Glo ATP luminescence.
Assay [4] can be described thus: SU-DIPG-VI glioma cell viability, MIPE4.0 library, CellTiter-Glo luminescence, qHTS (AID 1347066).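 Also: cells exposed to compound for 48 hours before readout.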 The note with it: CellTiter-Glo ATP luminescence.
Assay [5] in a line: JHH-DIPG-1 glioma cell viability, MIPE5.0 library, CellTiter-Glo luminescence, qHTS (AID 1347067; cut-off not given, nearly all actives have AC50 up to about 26 µM;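 also: cells exposed to compound for 48 hours before readout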). As to conditions: JHH-DIPG-1 glioma viability, CellTiter-Glo ATP luminescence.
Assay [6] can be described thus: SU-DIPG-XXV glioma cell viability, MIPE5.0 library, qHTS (AID 1347068; cut-off not given, nearly all actives have IC50 up to about 30 µM;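 as to IC50: cells exposed to compound for 48 hours before viability readout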).
Assay [7] in a line: sensitizers of A549 cells to miR-34 induction, primary screen, imaging, A549 dox-inducible miR-34, nuclei and caspase counts (AID 1347080;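 active = compounds whose cell count with miR-34 switched on is under 0.7 times the count with it off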). As to conditions: A549 miR-34 inducible, Hoechst nuclei count, 48 h.
A short description of assay [8]: survival rescue of mitochondrial mutant cells in low glucose, primary screen, MELAS cybrids, Rieske KO mouse fibroblasts, CellTiter-Glo (AID 1508586;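 active = mean z-score across replicates of 1.96 or higher in either the MELAS or the Rieske mutant cell line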;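 also: z relative to plate mean and SD of compound and empty wells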).
A short description of assay [9]: viability loss in pontine glioma line – cell-based, SU-DIPG-XXV, MIPE5.0, CellTiter-Glo, qHTS, dose response (AID 1347065; cut-off not given, nearly all actives have AC50 up to about 26 µM;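 also: cells exposed to compound for 48 hours before ATP readout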). As to conditions: CellTiter-Glo ATP luminescence.
A short description of assay [10]: growth inhibition of DIPG glioma cells, dose response, cell-based, SU-DIPG-XIII, MIPE4.0, CellTiter-Glo, qHTS (AID 1347061; cut-off not given, nearly all actives have AC50 up to about 37 µM;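 also: cells exposed to compound for 48 hours before readout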). The note with it: SU-DIPG-XIII viability, CellTiter-Glo ATP luminescence.
Assay [11] can be described thus: modifiers of HSF1 nuclear foci, imaging, Selleck Cancer Library (AID 1347162; in the data active = plate-normalised HSF1 focus index below about 0.46). As to conditions: human cells, at 10 µM; SSMD: measured here: HSF1 foci SSMD mean; cell count: measured here: cell number; plate-normalised HSF1 focus index: stronger effect = lower value.
[12] abbreviates: stronger effect = lower value, cell number ratio, induced over uninduced.
The mark [13] stands for this setting: measured here: relative caspase fold change +Dox/-Dox.
The mark [14] stands for this setting: measured here: total cells with miR-34 induction, stronger effect = lower value.
Setting [15] is: measured here: total cells without miR-34 induction.
The mark [16] stands for this setting: MELAS cybrid survival, CellTiter-Glo 48 h, stronger effect = higher value.
[17] abbreviates: Rieske KO mouse fibroblast survival, CellTiter-Glo 72 h.

Usually AC50 stands for the midpoint of the concentration-response curve, whichever way the signal moves. In the case of `CCCNC(=O)Nc1ccc(Oc2ncnc3cc(OC)c(OC)cc23)cc1Cl`, the compound was called inactive in assay [1], in assay [2], in assay [4] and in [6]. The figures for the AC50 in assay [3] and in assay [5] were 20.9 µM (active) and 26.3 µM (active), respectively. The fold change in [7] (setting [12]) is 0.924 (inactive); in [7] (setting [13]), 0.73. The cell count was 7400 in [7] (setting [14]) and 8010 in assay [7] (setting [15]). Besides, the z-score in assay [8] (setting [16]) was 0.782 (inactive); in [8] (setting [17]), 0.0458.

As for `Cn1cc(-c2ccncc2)c(-c2ccc(OCc3ccc4ccccc4n3)cc2)n1`, the result in assay [1], in assay [2], in assay [4] and in assay [6] was inactive. Besides, the AC50 in assay [9] was 23.5 µM (active).

What is called IC50 is the midpoint of a concentration-inhibition curve. For the compound `Cc1cc(Nc2cc(NC(=O)c3c(Cl)cccc3Cl)ccn2)nc(N)n1`, the AC50 in [1] is 18.7 µM (active); in [2] it was 18.7 µM (active); in assay [3], 8.33 µM (active); in [9], 9.34 µM (active); in [5], 9.34 µM (active). For the same compound, the IC50 in assay [6] is 18.6 µM (active).

For the compound `Cc1cccc(-c2nn(C(=S)Nc3ccccc3)cc2-c2ccnc3ccccc23)n1`, the compound was called inactive in assay [1], in [2], in assay [3], in assay [9], in assay [4] and in assay [5]. In addition, in [6], the outcome was inactive.

On to `NC1(Cc2ccc(Cl)cc2)CCN(c2ncnc3[nH]ccc23)CC1`, for which the AC50 in assay [1] was 20.9 µM (active); in [2], 11.8 µM (active); in assay [3], 14.8 µM (active); in [9], 14.8 µM (active). For the same compound, the fold change was 0.99 (inactive) in assay [7] (setting [12]) and 0.525 in assay [7] (setting [13]). The figures for the cell count in [7] (setting [14]) and in [7] (setting [15]) were 7470 and 7540, respectively. The values for the z-score in assay [8] (setting [16]) and in assay [8] (setting [17]) were -0.165 (inactive) and -1.1, respectively.

For the compound `CC(C)C[C@H](NC(=O)c1cc2ccccc2s1)C(=O)N1CCN(C(=O)[C@H](CO)NS(=O)(=O)c2ccc(Cl)cc2Cl)CC1`, the result in [1] was inactive. For the same compound, the AC50 is 20.9 µM (active) in [2], 20.9 µM (active) in assay [9] and 23.5 µM (active) in [4].

For `C[C@@H](O)[C@H]1C(=O)N2C(C(=O)OCOC(=O)C(C)(C)C)=C(SC3CN(C4=NCCS4)C3)[C@H](C)[C@H]12`, the call in assay [10] and in assay [4] was inactive.

Take `CCCCCCCc1ccc(CCc2cccc(O)c2C(=O)O)cc1`: the compound was classed as inactive in [1], in [2], in assay [9], in assay [5] and in assay [6]. Further, in [11], the SSMD was found to be 0.921. Further, the cell count in assay [11] came out at 6030. Also, in [11], the plate-normalised HSF1 focus index is 1.06 (inactive).

Regarding `COc1ccc(Cn2ccc3ccc(C(=O)NO)cc32)cc1`, the compound was classed as inactive in assay [1], in assay [2], in assay [9], in assay [4] and in assay [5]. For the same compound, the fold change in assay [7] (setting [12]) was 0.793 (inactive); in [7] (setting [13]), 0.954. The cell count in assay [7] (setting [14]) was determined as 5300; in [7] (setting [15]) it was 6690. Moreover, the z-score in assay [8] (setting [16]) was -0.343 (inactive); in assay [8] (setting [17]), 0.636.

Take `CNC(=O)[C@H](Cc1ccccc1)NC(=O)[C@H](CC(C)C)[C@H](CSc1cccs1)C(=O)NO`: the compound was called inactive in [10], in assay [4], in assay [5] and in assay [6].

For the compound `C/C=C(/C)C(=O)O[C@H]1C(C)=C[C@]23C(=O)[C@@H](C=C(CO)[C@@H](O)[C@]12O)[C@H]1[C@@H](C[C@H]3C)C1(C)C`, the result in [10] was inactive. Also, in [4], the AC50 was 20.9 µM (active).

`Nc1cccc(S(=O)(=O)N2CCCN(S(=O)(=O)c3ccc4c(c3)OCCO4)CC2)c1`: the result in assay [10], in assay [4] and in [6] was inactive.

With `CNC1CCC(N(Cc2cccc(-c3ccncc3)c2)C(=O)c2sc3ccccc3c2Cl)CC1` (stereo not given), the concentration at half-maximal activity (AC50) is 14.8 µM (active) in [1]; 16.6 µM (active) in [2]; 11.8 µM (active) in [9]; 18.7 µM (active) in assay [4]; 20.9 µM (active) in assay [5]. The IC50 in assay [6] was 9.34 µM (active).
